The text below walks through data of PMC5540273 (PLoS ONE, 2017).
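Also: kd values determined as follow-up on hits from a single-replicate KINOMEscan panel screen.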

For `CNc1nccc(-c2c(-c3ccc(F)cc3)ncn2CCCN2CCOCC2)n1` [SB-222516], the Kd (in general, a measure of binding affinity in units of concentration) in the assay on PAK2 was over 10 µM.

In the assay on PAK3, `Oc1ccc2ncnc(Nc3ccc(OCc4ccccc4)cc3)c2c1` [GI262866] gave a Kd of over 10 µM.

In the assay with PAK3, `CCCc1ccc(S(=O)(=O)NC2CCN(c3ccnc(Nc4ccc(OC)cc4)n3)C2)cc1` (centres unmarked) [GSK1379737] came in with a Kd of over 10 µM.

`c1ccc(-c2ccc3c(-c4ccnc(Nc5ccc6c(c5)OCCO6)n4)cnn3n2)cc1` [GW818941] displayed a Kd in the assay on PAK6 of over 10 µM.

Take `Cc1ccc(C)c(NC(=O)NCCNc2ccnc(Nc3ccc(F)cc3)n2)c1` [GSK1379878]: the Kd with PAK6 was over 10 µM.

Consider `Cl.Cn1ccc(-c2cccc(Nc3ccnc4cc(-c5nccs5)ccc34)c2)n1` [GW525701], for which the Kd with PAK7 is over 10 µM.

`CSc1nn2c(=O)cc(N3CCOCC3)nc2n1Cc1cccc(Cl)c1Cl` [GSK2347225]: the figures for the dissociation constant (Kd) in the assay on PIK3C2B and in the assay on PIK3CB were 0.36 µM and 0.0008 µM, respectively.

As to `CC(C)(C)c1ccc(-n2cnc3c(N)ncnc32)cc1` [SKF-97263], the results for the Kd in the assay on PIK3C2B and in the assay on PIK3CA were 8.3 µM and over 10 µM, respectively.

In the case of `O=c1cc(N2CCOCC2)nc2n(Cc3cccc(Cl)c3)ccn12` [GSK2296823], binding in the assay on PIK3CB was put at a Kd of 0.015 µM.
